{
  "source": "paper PMC4336329",
  "about": "(PLoS ONE, 2015)",
  "note": "Out of some 310,000 compounds screened, about 14,000 (4.5%) showed an effect of 50% or more. Effects have a minus sign here. The full list was thinned out, with strong results kept by preference.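 Note: peak tail current of the secondary pulse compared with the same well before compound.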",
  "data": [
    {"target": "human ether-à-go-go-related gene (hERG) potassium channel (human, UniProt Q12809)", "sequence (Q12809 whole entry, looked up)": "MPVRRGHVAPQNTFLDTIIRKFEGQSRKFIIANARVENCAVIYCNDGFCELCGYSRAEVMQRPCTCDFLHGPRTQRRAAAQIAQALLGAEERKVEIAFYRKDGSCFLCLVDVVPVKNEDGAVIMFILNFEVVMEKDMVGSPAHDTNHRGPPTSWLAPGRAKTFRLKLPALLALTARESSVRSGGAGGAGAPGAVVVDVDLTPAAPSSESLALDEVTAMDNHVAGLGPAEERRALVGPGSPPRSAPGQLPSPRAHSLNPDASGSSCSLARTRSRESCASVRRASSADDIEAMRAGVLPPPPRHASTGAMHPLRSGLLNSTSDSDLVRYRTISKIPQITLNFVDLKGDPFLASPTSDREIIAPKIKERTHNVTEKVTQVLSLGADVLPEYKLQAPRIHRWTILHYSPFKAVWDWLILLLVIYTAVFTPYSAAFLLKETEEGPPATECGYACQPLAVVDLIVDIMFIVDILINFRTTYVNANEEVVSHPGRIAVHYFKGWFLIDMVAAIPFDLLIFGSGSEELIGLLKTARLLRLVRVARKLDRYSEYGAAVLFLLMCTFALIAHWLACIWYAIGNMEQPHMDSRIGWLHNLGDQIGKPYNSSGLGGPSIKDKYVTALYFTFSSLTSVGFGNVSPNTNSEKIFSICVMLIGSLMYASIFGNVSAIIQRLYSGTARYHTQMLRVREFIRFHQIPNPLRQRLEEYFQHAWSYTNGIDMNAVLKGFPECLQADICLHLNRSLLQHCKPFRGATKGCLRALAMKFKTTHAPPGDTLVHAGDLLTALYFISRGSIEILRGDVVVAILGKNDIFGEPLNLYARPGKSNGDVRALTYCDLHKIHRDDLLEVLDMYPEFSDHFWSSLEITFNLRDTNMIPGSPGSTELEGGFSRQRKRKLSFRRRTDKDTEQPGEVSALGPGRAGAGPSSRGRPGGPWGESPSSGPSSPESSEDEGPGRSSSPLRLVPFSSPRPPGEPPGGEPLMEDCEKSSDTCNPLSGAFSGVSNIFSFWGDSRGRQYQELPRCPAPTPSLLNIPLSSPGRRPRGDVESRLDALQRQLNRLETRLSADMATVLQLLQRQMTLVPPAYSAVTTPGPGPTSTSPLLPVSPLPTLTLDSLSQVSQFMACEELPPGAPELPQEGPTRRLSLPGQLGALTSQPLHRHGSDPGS", "assay": "primary screen, population patch clamp on CHO cells stably expressing hERG; higher = less effect of the substance", "units": {"hERG current change (%, negative = inhibition) at 10uM": "%"}, "values": [
      {"smiles": "CCCSc1nc2c(c(=O)[nH]c(=O)n2C)n1C", "hERG current change (%, negative = inhibition) at 10uM": 2.58},
      {"smiles": "CCc1c(C)[nH]c2c1C(=O)C(CN1CCOCC1)CC2.Cl", "note": "(stereo not shown)", "hERG current change (%, negative = inhibition) at 10uM": -7.67},
      {"smiles": "COc1ccc(Br)cc1C(=O)Nc1ccccc1N1CCN(C(=O)c2ccccc2)CC1", "hERG current change (%, negative = inhibition) at 10uM": -52.4},
      {"smiles": "Cc1ccc(CNC(=O)CN(c2cccc([N+](=O)[O-])c2)S(C)(=O)=O)cc1", "hERG current change (%, negative = inhibition) at 10uM": 0.796},
      {"smiles": "CCc1cccc(CC)c1-n1c(-c2cccnc2)n[nH]c1=S", "hERG current change (%, negative = inhibition) at 10uM": 18.1},
      {"smiles": "Cc1nc2ccccc2c(-c2ccccc2)c1C(=O)c1ccccc1", "hERG current change (%, negative = inhibition) at 10uM": 0.392},
      {"smiles": "CCCCC(CCC(=O)O)(C(=O)OCC)c1csc(Nc2ccc(C)cc2)n1", "note": "(stereo not shown)", "hERG current change (%, negative = inhibition) at 10uM": -0.891},
      {"smiles": "O=C(NC1CCN(Cc2ccc(F)cc2)CC1)c1ccccc1", "hERG current change (%, negative = inhibition) at 10uM": -50.2},
      {"smiles": "Cc1cc(-c2nn(-c3ccccc3F)cc2CN2CCC(O)CC2)c(C)s1", "hERG current change (%, negative = inhibition) at 10uM": -28.9},
      {"smiles": "Fc1ccccc1CNc1ncnc2sccc12", "hERG current change (%, negative = inhibition) at 10uM": 11.9},
      {"smiles": "c1ccc(CSc2nnnn2-c2ccccc2)cc1", "hERG current change (%, negative = inhibition) at 10uM": -3.94},
      {"smiles": "CC(C)Cn1c(N)c(C(=O)COC(=O)C2CC(=O)N(c3ccc4c(c3)OCCO4)C2)c(=O)n(C)c1=O", "note": "(stereo not shown)", "hERG current change (%, negative = inhibition) at 10uM": -52.6},
      {"smiles": "CN1C(=O)N(C)c2ccc(Br)c3cccc1c23", "hERG current change (%, negative = inhibition) at 10uM": 23.5},
      {"smiles": "NC(=O)c1ccc(NC(=O)CSc2nnc(-c3ccccn3)n2N)cc1", "hERG current change (%, negative = inhibition) at 10uM": 17.1},
      {"smiles": "Nc1ccn([C@H]2CS[C@@H](CO)O2)c(=O)n1", "hERG current change (%, negative = inhibition) at 10uM": 18},
      {"smiles": "Cn1ccc(-c2ccccc2)c(C#N)c1=O", "hERG current change (%, negative = inhibition) at 10uM": 3.34},
      {"smiles": "Cc1c(C(=O)OCC(C)(C)CN(C)C)oc2ccccc12.Cl", "hERG current change (%, negative = inhibition) at 10uM": -52},
      {"smiles": "CC(=O)c1cccc(S(=O)(=O)N(C)C2CCN(C)CC2)c1.Cl", "hERG current change (%, negative = inhibition) at 10uM": -2.43},
      {"smiles": "O=C(CSc1nnc(Cc2cccs2)n1Cc1ccco1)Nc1ccc(Cl)cc1Cl", "hERG current change (%, negative = inhibition) at 10uM": -57.1},
      {"smiles": "Cn1c(CN2CCOCC2)nc2cc(NC(=O)c3ccc(Cl)cc3)ccc21", "hERG current change (%, negative = inhibition) at 10uM": -34.2},
      {"smiles": "Cc1ccc(NC(=O)COC(=O)CCc2ccc(S(=O)(=O)N3CCOCC3)cc2)cc1F", "hERG current change (%, negative = inhibition) at 10uM": -11},
      {"smiles": "CCC(=O)c1ccc(N2CCN(C(=O)c3ccccc3F)CC2)c(F)c1", "hERG current change (%, negative = inhibition) at 10uM": -20.7},
      {"smiles": "Cc1cc(F)ccc1NC(=O)c1ccc(NS(=O)(=O)c2cc(C(C)(C)C)ccc2C)cc1", "hERG current change (%, negative = inhibition) at 10uM": 0.887},
      {"smiles": "COc1ccc(NC(=O)c2c(C)noc2-c2snnc2C)cc1", "hERG current change (%, negative = inhibition) at 10uM": -1.51},
      {"smiles": "O=C(Cc1ccccc1)NCCC1=CCCCC1", "hERG current change (%, negative = inhibition) at 10uM": 9.32},
      {"smiles": "CCOc1ccc(CNC(=O)CCC(=O)n2ncc3ccc(Cl)cc32)cc1", "hERG current change (%, negative = inhibition) at 10uM": -1.82},
      {"smiles": "COc1ccc(OC)c(N2C(=O)CC(Cc3ccc(C)cc3)C2=O)c1", "note": "(stereo not shown)", "hERG current change (%, negative = inhibition) at 10uM": -2.87},
      {"smiles": "O=C(C1CCN(Cc2ccc(F)cc2)CC1)N(CCO)Cc1ccccc1", "hERG current change (%, negative = inhibition) at 10uM": -10.6},
      {"smiles": "COc1ccc(CCNC(=O)C(=O)NCc2ccc(C)cc2)cc1OC", "hERG current change (%, negative = inhibition) at 10uM": -1.57},
      {"smiles": "O=C(Cn1ncc2c([nH]c3ccccc32)c1=O)NCCc1ccccc1", "hERG current change (%, negative = inhibition) at 10uM": 3.06},
      {"smiles": "CS(=O)(=O)n1nc(-c2cccnc2)nc1NCc1ccccc1", "hERG current change (%, negative = inhibition) at 10uM": 43.9},
      {"smiles": "O=C(NCc1ccccc1Cl)C1CCN(S(=O)(=O)c2ccc(F)cc2)CC1", "hERG current change (%, negative = inhibition) at 10uM": -45.6},
      {"smiles": "CCOC(=O)CSc1ncnc2c(C(=O)OCC)c3n(c12)CCC3", "hERG current change (%, negative = inhibition) at 10uM": -62.6},
      {"smiles": "CCNc1nc(NCC)nc(SCCOC(=O)Nc2ccccc2)n1", "hERG current change (%, negative = inhibition) at 10uM": -71},
      {"smiles": "Cc1ccc(/C=C/C(=O)N2CCCC(C(N)=O)C2)o1", "note": "(stereo not shown)", "hERG current change (%, negative = inhibition) at 10uM": -8.59},
      {"smiles": "COc1ccc(N2CCN(C(=O)CNS(=O)(=O)c3ccc(Br)s3)CC2)cc1", "hERG current change (%, negative = inhibition) at 10uM": -27.6},
      {"smiles": "O=C(c1oc(=O)c2ccccc2c1-c1ccccc1)N1CCN(C2CCCCC2)CC1", "hERG current change (%, negative = inhibition) at 10uM": -61.6},
      {"smiles": "O=C(CN1C(=O)S/C(=C\\c2ccccc2F)C1=O)NCCCn1ccnc1", "hERG current change (%, negative = inhibition) at 10uM": -9.34},
      {"smiles": "COc1cc(CNCc2ccncc2)cc(Br)c1OCc1ccccc1F.Cl", "hERG current change (%, negative = inhibition) at 10uM": -43.3},
      {"smiles": "CN1C[C@H](CO)C[C@@H]2c3cccc4[nH]cc(c34)C[C@H]21", "hERG current change (%, negative = inhibition) at 10uM": -7.36},
      {"smiles": "O=C(Nc1sc2c(c1C(=O)NCC(O)CO)CCCC2)c1ccccc1", "note": "(stereo not shown)", "hERG current change (%, negative = inhibition) at 10uM": 6.02},
      {"smiles": "CCCC1(c2ccccc2)NC(=O)N(CC(=O)c2[nH]c(C)c(C(=O)OCC)c2C)C1=O", "note": "(stereo not shown)", "hERG current change (%, negative = inhibition) at 10uM": 12.5},
      {"smiles": "O=C(CCN1C(=O)C2C3CCC(C3)C2C1=O)OCC(=O)c1ccc(Br)cc1", "note": "(stereo not shown)", "hERG current change (%, negative = inhibition) at 10uM": -30.2},
      {"smiles": "CN(C)c1ccc(C(=O)/C=C/c2ccccc2)cc1", "hERG current change (%, negative = inhibition) at 10uM": 8.65},
      {"smiles": "Cc1sc2ncn(CC(=O)NCCCC(=O)N3CCN(Cc4ccc5c(c4)OCO5)CC3)c(=O)c2c1C", "hERG current change (%, negative = inhibition) at 10uM": -6.94},
      {"smiles": "O=C(c1ccc2c(c1)OCO2)C1CCCN(C2CCN(CCc3ccccc3)CC2)C1", "note": "(stereo not shown)", "hERG current change (%, negative = inhibition) at 10uM": -69.3},
      {"smiles": "CN(Cc1ccccc1)C(=O)CN1C(=O)NC(C)(c2ccc(C(C)(C)C)cc2)C1=O", "note": "(stereo not shown)", "hERG current change (%, negative = inhibition) at 10uM": -16.8},
      {"smiles": "Cc1cccc(N2CCN(CCCNC(=O)C3CCCN(c4ncnc5c4nc4n5CCCCC4)C3)CC2C)c1", "note": "(stereo not shown)", "hERG current change (%, negative = inhibition) at 10uM": -67.8},
      {"smiles": "O=C(CC1C(=O)NCCN1CC(c1ccccc1)c1ccccc1)NCC1CCOCC1", "note": "(stereo not shown)", "hERG current change (%, negative = inhibition) at 10uM": 6.24},
      {"smiles": "Cc1ccc(C=Nc2ccc(N(C)C)cc2)o1", "hERG current change (%, negative = inhibition) at 10uM": -0.267},
      {"smiles": "CC1CN(c2ncnc3c2cnn3-c2ccc(Cl)cc2)CC(C)O1", "note": "(stereo not shown)", "hERG current change (%, negative = inhibition) at 10uM": 0.749},
      {"smiles": "CCOC(=O)c1c(-c2ccccc2)cn2c(C)cc(C)nc12", "hERG current change (%, negative = inhibition) at 10uM": -22.9},
      {"smiles": "Cc1cc(Br)ccc1OCCCCNC(C)(C)C.O=C(O)C(=O)O", "hERG current change (%, negative = inhibition) at 10uM": -53.9},
      {"smiles": "COc1ccc(/C=C(\\NC(=O)c2ccccc2)C(=O)NCCC(=O)O)cc1", "hERG current change (%, negative = inhibition) at 10uM": 26.3},
      {"smiles": "CCNS(=O)(=O)c1ccc(CCC(=O)N2CCN(c3ccc(OC)cc3)CC2)cc1", "hERG current change (%, negative = inhibition) at 10uM": -8.99},
      {"smiles": "Cc1cc(OCCCCNC(C)C)cc(C(C)C)c1.O=C(O)C(=O)O", "hERG current change (%, negative = inhibition) at 10uM": -29.6},
      {"smiles": "CCOC(=O)c1c(C)[nH]c(C)c1C(=O)CSc1ncccn1", "hERG current change (%, negative = inhibition) at 10uM": -2.23},
      {"smiles": "CCS(=O)(=O)N1CCCC(C(=O)NCCN2CCC(Cc3ccccc3)CC2)C1", "note": "(stereo not shown)", "hERG current change (%, negative = inhibition) at 10uM": -59.1}
    ]}
  ]
}
